Here are results for 97 molecules from ChEMBL document CHEMBL1201862, “PubChem BioAssay data set” (2004).

Each structure is given as a SMILES string. The campaign covered roughly 400,000 compounds. About 2,100 (0.53%) were called active. Inconclusive results (about 14%) are left out. No rule for the calls is given here. Many of the other results were omitted from the sample, so actives are more common in it than they were.

The target in this assay is Ataxin-2 (Homo sapiens) (UniProt Q99700). Put plainly: qHTS for Inhibitors of ATXN expression. In kind it is functional.
Chain of Ataxin-2 (Homo sapiens) (Q99700 whole entry): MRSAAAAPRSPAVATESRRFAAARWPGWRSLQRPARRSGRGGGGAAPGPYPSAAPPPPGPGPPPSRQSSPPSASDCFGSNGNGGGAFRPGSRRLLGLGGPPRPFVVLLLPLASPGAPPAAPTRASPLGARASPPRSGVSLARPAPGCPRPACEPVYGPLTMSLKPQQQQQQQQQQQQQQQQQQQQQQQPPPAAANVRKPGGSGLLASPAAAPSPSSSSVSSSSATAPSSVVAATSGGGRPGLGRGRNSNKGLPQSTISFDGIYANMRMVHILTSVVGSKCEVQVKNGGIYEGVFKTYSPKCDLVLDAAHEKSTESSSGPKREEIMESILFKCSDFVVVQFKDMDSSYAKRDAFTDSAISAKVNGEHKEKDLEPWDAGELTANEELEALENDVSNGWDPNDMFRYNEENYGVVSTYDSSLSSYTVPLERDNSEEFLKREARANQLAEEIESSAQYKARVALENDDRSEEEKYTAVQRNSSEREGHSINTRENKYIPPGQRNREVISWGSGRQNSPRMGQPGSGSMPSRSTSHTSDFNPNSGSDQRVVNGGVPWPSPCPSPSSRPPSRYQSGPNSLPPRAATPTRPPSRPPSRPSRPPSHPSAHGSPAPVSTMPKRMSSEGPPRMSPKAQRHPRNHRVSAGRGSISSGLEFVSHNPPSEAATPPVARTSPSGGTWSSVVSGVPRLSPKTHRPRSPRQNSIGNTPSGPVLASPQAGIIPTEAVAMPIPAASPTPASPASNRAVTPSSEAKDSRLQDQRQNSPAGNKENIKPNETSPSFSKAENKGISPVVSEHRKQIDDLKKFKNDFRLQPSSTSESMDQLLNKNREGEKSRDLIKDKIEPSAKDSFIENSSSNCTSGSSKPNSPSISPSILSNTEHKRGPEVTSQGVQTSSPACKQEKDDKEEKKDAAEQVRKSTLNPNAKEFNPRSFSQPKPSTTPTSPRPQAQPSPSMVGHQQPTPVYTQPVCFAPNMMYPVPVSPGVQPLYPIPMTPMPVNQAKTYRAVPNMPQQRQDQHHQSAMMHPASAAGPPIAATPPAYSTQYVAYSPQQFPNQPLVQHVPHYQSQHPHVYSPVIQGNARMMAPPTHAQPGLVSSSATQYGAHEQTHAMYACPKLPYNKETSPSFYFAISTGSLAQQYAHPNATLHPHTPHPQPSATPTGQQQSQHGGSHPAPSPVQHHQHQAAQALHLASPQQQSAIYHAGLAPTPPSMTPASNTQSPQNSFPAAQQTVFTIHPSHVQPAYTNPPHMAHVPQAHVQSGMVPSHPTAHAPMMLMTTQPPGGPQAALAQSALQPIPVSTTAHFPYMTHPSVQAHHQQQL
With `COc1ccccc1C(=O)Nc1nc2n(n1)C(c1ccc(F)cc1)C=C(c1ccc(Cl)cc1)N2` (configuration not stated), the Potency entry was “inactive”.
To `CCOC(=O)C1CCN(S(=O)(=O)c2cc3c(cc2C)NC(=O)CO3)CC1` belongs “inactive”; to `Cc1c(CCC(=O)NC2CC2)c(=O)oc2c(C)c(O)ccc12`, “inactive”; to `CCc1cc2c(-c3ccccc3)cc(=O)oc2cc1OC(=O)c1cccs1`, “inactive”.
As for `Brc1ccccc1C1CC(c2ccccc2)=Nc2ccccc2N1` (configuration not stated), the Potency entry was “inactive”.
Under `O=C(/C=C/c1ccc([N+](=O)[O-])cc1)c1ccccc(=O)c1O` stands 13.4 µM (active); under `CC(C)(C)[S+]([O-])N1Cc2cc(C(=O)NCc3ccc(Oc4ccccc4)cc3)nc(-c3cccc(-c4cc5ccccc5o4)c3)c2[C@@H]1CCO` (some centres not stated), 39.8 µM (active).
To `CC1CCc2c(sc3nc(-c4cc5ccccc5oc4=O)nc(Cl)c23)C1` (configuration not stated) belongs “inactive”; to `Cc1[nH]c2ccccc2c1C(=O)CSc1ccc(Cl)cc1`, “inactive”.
To `Cn1nnnc1SCc1cccc2ccccc12` belongs “inactive”; to `O=C(O)CCCC(=O)N1CCN(c2nc(-c3ccccc3)c3ccccc3n2)CC1`, “inactive”; to `Cc1ccc(NC(=O)Cn2sc3ccccc3c2=O)cc1`, 25.1 µM (active).
Turning to `CCOCCCn1/c(=N/C(=O)c2cccs2)c(C#N)cc2c(=O)n3ccccc3nc21`, the Potency entry was “inactive”.
For `O=C(CSc1ccccn1)N1CCN(c2ncc(C(F)(F)F)cc2Cl)CC1`, the Potency entry was “inactive”.
Under `C/C(=C\c1ccccc1)C(=O)c1c(C)cc(C)nc1O` stands “inactive”; under `Cc1cc(NCCCOC(C)C)n2c(nc3ccccc32)c1C#N`, “inactive”; under `Nc1nc(Br)c2ccccc2c1-c1ccccc1`, “inactive”.
Under `COc1ccccc1C1C=C(c2ccc(C(C)C)cc2)Nc2nnnn21` (configuration not stated) stands “inactive”; under `COCCCn1c(C(=O)N2CC(C)OC(C)C2)cc2c(=O)n3ccccc3nc21` (configuration not stated), “inactive”.
To `O=C(NC(=S)Nc1ccc(N2CCCC2)cc1)c1ccc(F)cc1` belongs “inactive”; to `Oc1nc(/C=C/c2cccc3ccccc23)nc2ccccc12`, “inactive”.
As for `CCOCCCn1c(=N)c(C(=O)NCC2CCCO2)cc2c(=O)n3cccc(C)c3nc21` (configuration not stated), the Potency result is “inactive”.
As to `COC(=O)c1ccc(CO/N=C/c2ccc(OC)cc2)o1`, the Potency entry is “inactive”.
Under `Cc1ccc(C)c(OC(C)C(=O)Nc2ccc(S(=O)(=O)Nc3nccs3)cc2)c1` (configuration not stated) stands “inactive”.
For the molecule `Cc1ccc(Cl)c(NC(=O)COC(=O)c2ccccc2C(=O)c2ccc(Cl)c([N+](=O)[O-])c2)c1Cl`, the Potency is 20 µM (active).
To `Cc1cc(-c2ccnc(-n3ncc(C(=O)NC(C)(C)CO)c3C3CC3)n2)c(C)s1` belongs “inactive”; to `COC(=O)c1cc2c(=O)n3ccccc3nc2n(Cc2cccnc2)c1=N`, “inactive”.
To `COCC(C)NC(=O)c1cc(-c2ccc(O)cc2)on1` (configuration not stated) belongs “inactive”; to `O=C(COC(=O)Cc1ccsc1)NNC(=O)c1ccccc1`, “inactive”; to `COc1ccc(Nc2cc(C)c3cc(NC(=O)c4cc(OC)cc(OC)c4)ccc3n2)cc1`, “inactive”.
To `COc1ccccc1C1CCCN1Cc1nc(-c2ccc(C)s2)oc1C` (configuration not stated) belongs “inactive”; to `CC(Oc1cccc(Cl)c1)C(=O)Nc1nc(-c2ccccn2)cs1` (configuration not stated), 39.8 µM (active); to `Cc1cc2c(C)cc(=O)oc2c2c1NCCC2`, “inactive”.
In the case of `Cc1ccn2c(Nc3ccccc3C)c(-c3ccc(N4CCOCC4)cc3)nc2c1`, the Potency is 35.5 µM (active).
On to `Oc1nc2ccccc2nc1/C=C/c1ccc(Cl)cc1`, for which the Potency result is “inactive”.
`Cc1c(-c2ccccc2)c(=O)oc2c(CN3CCOCC3)c(O)ccc12`: the Potency entry is “inactive”.
Under `COc1ccc(-c2[nH]c(-c3ccc4c(c3)OCO4)nc2-c2ccccc2)cc1` stands 44.7 µM (active); under `CCCCc1c(-c2ccc(OC)cc2)ncn1CCc1ccccc1OC`, 39.8 µM (active).
Under `CCOC(=O)CC(NC(=O)CCc1c(C)nc2c(-c3ccccc3)c(C)nn2c1C)c1ccc(OC(C)C)cc1` (configuration not stated) stands 39.8 µM (active); under `Cc1ccc(NC(=O)Cn2ncc(Cl)c(Cl)c2=O)cc1S(=O)(=O)N1CCCCC1`, 31.6 µM (active); under `CNC(=O)Nc1cc(C(F)(F)F)cc(C(F)(F)F)c1`, “inactive”.
Under `CN(CCO)c1nc(NCc2ccccc2)c2cnn(C)c2n1` stands “inactive”; under `Cc1nn2c(-c3ccccc3)c(-c3ccccc3)nc2nc1O`, “inactive”.
For the molecule `Cc1ccc(C(=O)OCC(=O)NCCc2ccc(F)cc2)cc1S(=O)(=O)N1CCOCC1`, the Potency result is “inactive”.
On to `CC(C)=CCc1c(-c2ccc(O)cc2O)oc2cc3c(c(O)c2c1=O)C=CC(C)(C)O3`, for which the Potency was 39.8 µM (active).
To `COc1ccccc1OCCn1c(C)c(C=O)c2ccccc21` belongs “inactive”; to `CCCS(=O)(=O)c1nc(S(=O)(=O)c2ccc(C)cc2)c(N2CCN(CCO)CC2)s1`, “inactive”.
As for `O=C(O)c1cc(N/N=C/C=C/c2ccccc2)ccc1Cl`, the Potency result was “inactive”.
Under `Cc1cccn2c(=O)c3cc(C(=O)NC4CCCCCC4)sc3nc12` stands “inactive”; under `O=C(O)c1c2c(nc3ccccc13)/C(=C/c1ccc(O)cc1)CC2`, “inactive”; under `Cc1ccc2nc(N3C(=O)C(O)=C(C(=O)c4ccc(C)o4)C3c3cccc(O)c3)sc2c1` (configuration not stated), “inactive”.
To `CC(C)(C)OC(=O)N1CCCN(C(=O)Nc2cccc(Cl)c2)CC1` belongs “inactive”.
Under `Cn1c2ccccc2n2c(=O)cc(-c3ccccc3)c(C#N)c12` stands “inactive”; under `NC(=O)c1c(NC(=O)C2COc3ccccc3O2)sc2c1CCN(Cc1ccccc1)C2` (configuration not stated), “inactive”; under `CCOC(=O)c1c(NC(=O)C2=C(C)N=C(S)NC2c2ccc(C)cc2)sc(C)c1C` (configuration not stated), “inactive”.
Consider `FC(F)(F)c1cnc(C(c2ccccn2)c2nc[nH]n2)c(Cl)c1` (configuration not stated), for which the Potency entry was “inactive”.
Under `Cc1c(Cl)cccc1-c1ccc(/C=C(\C#N)c2nc3ccccc3[nH]2)o1` stands “inactive”; under `COc1cccc(NC(=O)COC(=O)CCC(=O)c2cccs2)c1`, “inactive”.
To `O=C(NN/C=C1\C(=O)N(c2ccc(Cl)cn2)C(=O)c2ccccc21)c1ccncc1` belongs “inactive”; to `CC(C)CC(=O)NC(=S)NCc1ccccc1`, “inactive”.
Under `Cc1nn(Cc2ccccc2Cl)c(Cl)c1/C=C/C(=O)OCC(=O)NC1CCS(=O)(=O)C1` (configuration not stated) stands “inactive”; under `COCCCn1c(C(=O)NC2CCCCC2)cc2c(=O)n3cccc(C)c3nc21`, “inactive”; under `CS(=O)(=O)c1cnc2c(-c3ccsc3)cnn2c1N`, “inactive”.
Take `COc1cc2c(cc1OC)CN(C(=O)CSc1ccc(F)cc1)CC2`: the Potency entry was “inactive”.
Under `COc1ccc(C)cc1NC(=O)c1cc2c(=O)n3ccccc3nc2n1C` stands “inactive”.
To `COCCN(CC(=O)NC1CCCCC1)C(=O)/C=C/C(=O)c1ccc(OC)cc1O` belongs 23.8 µM (active); to `CCOc1ccc(CN2CCCC(N3CCN(c4ccc(OC)cc4)CC3)C2)cc1` (configuration not stated), “inactive”.
Under `CCS(=O)(=O)N1CCC(NC(=O)C(Cc2ccc(OC)c(OC)c2)NC(C)=O)CC1` (configuration not stated) stands “inactive”.
On to `COc1ccc(OC)c(C2c3c(-c4ccc(Br)cc4)n[nH]c3C(=O)N2c2ccc(Cl)cc2)c1` (configuration not stated), for which the Potency is 39.8 µM (active).
To `COc1ccccc1C=CC(=O)C=Cc1ccccc1OC` belongs 16.8 µM (active); to `C=CCNc1nnc(SC2CC(=O)N(c3ccc(OC)cc3)C2=O)s1` (configuration not stated), 39.8 µM (active); to `Cc1ccnn1CC(=O)N/N=C/c1c[nH]nc1-c1ccccc1`, “inactive”.
On to `CCCCOc1ccc(N(CC(=O)NCc2ccco2)C(=O)CCC(=O)Nc2nccs2)cc1`, for which the Potency result is “inactive”.
Under `Cc1ccc(Cn2c(=O)c3ccccc3n3nc(C)cc23)cc1` stands “inactive”; under `CCN(CC)C1=CC2=CC(=C(C#N)C#N)CCC2CC1` (configuration not stated), “inactive”.
To `Nc1cccc2c1C(=O)N(C(=O)c1cccc(S(=O)(=O)N3CCCC3)c1)C2=O` belongs “inactive”.
To `c1ccc2cc3c(NCCN4CCOCC4)ccnc3cc2c1` belongs “inactive”; to `CCN1C/C(=C/c2ccc(N3CCOCC3)cc2)C(=O)/C(=C/c2ccc(N3CCOCC3)cc2)C1`, 25.1 µM (active).
With `CCc1ccc(CNCc2c(C(=O)O)n(Cc3ccc(C)cc3)c3cc(C)ccc23)cc1`, the Potency is 31.6 µM (active).
For the molecule `CN(CC(=O)Nc1ccccc1Cl)C(=O)CN1C(=O)NC(c2ccccc2)(c2ccccc2)C1=O`, the Potency entry is “inactive”.
To `CCOC(=O)c1c(C)[nH]c(C)c1C(=O)COC(=O)c1ccc(S(=O)(=O)C(F)F)cc1` belongs “inactive”; to `CCCCCCN1C[C@H](n2cc(COC(=O)c3ccccc3)nn2)[C@@H](O)C[C@@H]1c1ccc(Cl)cc1`, 31.6 µM (active).
Under `COc1ccc(C(=O)COC(=O)/C=C/c2ccco2)cc1F` stands “inactive”; under `CCNc1cc2oc(=O)c(CN3CCOCC3)c(C)c2cc1C`, “inactive”; under `NC(Cc1ccc(Cl)cc1)c1csc(Nc2cc(Oc3ccccc3)ncn2)n1` (configuration not stated), 35.5 µM (active).
Under `Cc1cc(C)n(-c2cc(C(C)(C)C)nc3c(-c4ccccc4)cnn23)n1` stands “inactive”; under `Cc1cccc(NC(c2ccccc2C)c2ccc3ccc(C)nc3c2O)n1` (configuration not stated), “inactive”; under `O=C1OCc2ccc(NS(=O)(=O)c3ccc(C(F)(F)F)cc3)cc21`, “inactive”.
In the case of `COc1ccccc1C(=O)CSc1ccccn1`, the Potency result is “inactive”.
To `CCOc1ccc(C2C=C(c3ccc(C)cc3)Nc3nnnn32)cc1` (configuration not stated) belongs “inactive”.
Under `Cc1cccn2c(Nc3ccc4c(c3)OCCO4)c(-c3ccc(Br)o3)nc12` stands 39.8 µM (active); under `CCSc1ccc(-c2nn(-c3ccccc3)cc2/C=C(/C#N)C(=O)NC)cc1`, “inactive”.
As for `Oc1ccccc1N=Nc1nc(-c2ccccc2)c(-c2ccccc2)[nH]1`, the Potency is 20 µM (active).
As to `COc1ccc(S(=O)(=O)Nc2ccc(-n3cccc3)cc2)cc1`, the Potency entry was “inactive”.
On to `CN(C)Cc1csc(NC(=O)Nc2ccccc2Oc2ccccc2)n1`, for which the Potency was 25.1 µM (active).
To `Cc1ccc2[nH]c3ccccc3c(=O)c2c1` belongs “inactive”; to `COc1ccc2nc(N3CCC(C)CC3)c(C#N)cc2c1`, “inactive”.
